Source: PubChem BioAssay
Shown are actives, neighbours in structure and some others; about 3% of the full set was active somewhere.
ALOX12 inhib: blocks human 12-lipoxygenase activity. P18054. purified 12-hLO, xylenol orange hydroperoxide absorbance. Potency, µM (titrated, usually from 57.1 µM), for the others: at the top dose activity change, negative = inhibition, actives largely listed as inhibitors. 0.12% of 150,000 active; note: potency is the fitted concentration of half-maximal effect; nearly all actives have a fitted effect of over 55% in size
Target sequence (P18054 whole entry, looked up): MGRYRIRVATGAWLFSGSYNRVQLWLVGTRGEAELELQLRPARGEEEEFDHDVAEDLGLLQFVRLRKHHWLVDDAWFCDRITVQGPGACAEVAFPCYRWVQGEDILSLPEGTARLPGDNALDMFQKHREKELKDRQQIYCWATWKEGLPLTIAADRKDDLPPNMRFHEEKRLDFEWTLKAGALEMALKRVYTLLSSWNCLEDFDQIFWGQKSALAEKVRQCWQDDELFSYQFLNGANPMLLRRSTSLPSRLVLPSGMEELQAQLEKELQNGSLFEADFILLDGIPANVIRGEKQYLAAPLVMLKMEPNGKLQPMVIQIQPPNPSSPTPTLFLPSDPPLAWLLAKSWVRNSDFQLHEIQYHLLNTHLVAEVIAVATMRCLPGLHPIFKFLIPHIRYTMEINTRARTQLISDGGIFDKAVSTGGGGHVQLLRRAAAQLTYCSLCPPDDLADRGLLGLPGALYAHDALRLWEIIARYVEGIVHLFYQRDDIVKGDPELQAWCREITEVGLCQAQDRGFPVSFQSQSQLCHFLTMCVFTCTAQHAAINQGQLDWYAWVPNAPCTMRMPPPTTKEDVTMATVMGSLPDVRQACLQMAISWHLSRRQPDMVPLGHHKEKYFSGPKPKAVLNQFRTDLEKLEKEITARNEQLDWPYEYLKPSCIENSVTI
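Purified human 12hLO (150 nM), preincubated 15 min with compound, then 40 uM arachidonic acid for 30 min, room temperature, Hepes pH 7.0 with 0.01% Triton X-100. Hydroperoxide detected by ferrous iron/xylenol orange; 573/405 nm absorbance ratio gives reaction progress.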
15-hLO-2 inh: blocks human 15-lipoxygenase 2 activity. purified 15hLO-2, xylenol orange hydroperoxide absorbance. Potency, µM (doses to about 57.1 µM), for the others: top-dose activity change, negative = inhibition, most hits filed as inhibitors. 0.56% of 110,000 active. AID 881; note: potency is the fitted concentration of half-maximal effect; nearly all actives have a fitted effect of over 60% in size
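Screening format was qHTS against 50 nM purified 15hLO-2 in Hepes pH 7.5 with detergent. Activity follows hydroperoxide formation from 45 uM arachidonic acid, measured as 573:405 nm absorbance ratio of the ferric-xylenol orange complex.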
IMPase cell inh: membrane-permeable compound that blocks inositol monophosphatase; inhibition (IP1 accumulation), % at 46.1 µM; AID 901; CHO-M1 cells, IP1 accumulation, HTRF TR-FRET ratio; 120,000 tested, under 10 active; active = well fitted curve in the direction sought with a large enough effect in the signal ratio, not every such curve was filed as active; inconclusive = small, poorly fitted or top-dose-only effect, or a change in a side signal; inactive = no such curve, though single readings can be large or run the other way; the % refers to the signal ratio;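 note: cells stimulated with carbachol in lithium chloride buffer; plate controls were DMSO basal wells for no effect and reference inhibitor wells for full effect; higher means more IMPase inhibition seen as more IP1 and lower FRET ratio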
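Seeded CHO-M1 cells were dosed with compound at up to 46 uM, stimulated with carbachol for 30 min, then lysed in IP-One detection reagents. Higher IP1 lowers the TR-FRET signal.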
PNC inhibitor: inhibitors of perinucleolar compartment assembly; PC3M PTB-GFP, PNC prevalence imaging, 16 h; active compounds read low; activity change (PNC), negative = inhibition, % at 10 µM; 3.1% of 140,000 active; AID 2417;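 active = readout at or below -70, meaning at least 70% loss of cells showing the perinucleolar compartment, a nuclear body marking cancer cells; inconclusive = readout between -30 and a set limit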;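 note: plate controls were DMSO wells for no effect and camptothecin positive control wells for full effect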
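Compounds are pinned in duplicate onto adhered PC3M cells stably expressing GFP-tagged PTB and incubated 16 h at 37 C. Cells are then fixed, nuclei stained with Hoechst, and PNC-positive cells counted.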
Numbers without * were called inactive; u = inconclusive; x = no result shown; [ ] = remark or other dose. Unless noted, calls come from the whole dose curve; as a rule, active = well fitted curve in the direction sought with a large enough effect; inconclusive = small, poorly fitted or top-dose-only effect, or another doubt; inactive = no such curve, though single readings can be large; an effect the other way counts as inactive or inconclusive. Unless noted, % is set by controls: 0 for no effect and ±100 for the full control effect.

SMILES	ALOX12 inhib	15-hLO-2 inh	IMPase cell inh	PNC inhibitor
Cc1ccc(NC(=O)CCCC(=O)O)c(Br)c1	-4%	4%	8	-27
CCOc1ccc(NC(=S)Nc2ccc(OC(F)(F)F)cc2)cc1	-10%	x	-6	38
Cc1noc(C)c1CSc1nnc(-c2ccccc2F)n1CCc1ccccc1	-4%	-8%	6	u
CSc1nc(N(C)NC(=O)c2ccc(F)cc2)c2ccccc2n1	7%	6%	15	-83*
O=C(CSCc1cnn(-c2ccccc2)c1-n1cccc1)NCc1ccc2c(c1)OCO2	-12%	x	-10	-100*
Cc1ccc(NC(=O)Cc2noc3ccccc23)cc1	-7%	x	x	-99*
CCOC(=O)c1ccc(NC(=O)NC2CC3CCC(C2)N3Cc2nnnn2C(C)(C)C)cc1 (configuration not stated)	-1%	-2%	-2	-4
O=C1Nc2ccccc2N(O)N1c1ccc(S(=O)(=O)N2CCCCCC2)cc1	-1%	x	x	-82*
CCOC(=O)c1cc(OC(=O)c2cc(OC)c(OC)c(OC)c2)n(-c2ccccc2)n1	x	x	-4	x
COc1ccccc1NC(=O)c1ccc(NS(=O)(=O)c2ccc(F)c(F)c2F)cc1	-5%	x	x	-121*
O=c1ccn([C@@H]2O[C@@H](COP(=O)(O)OP(=O)(O)O)[C@H](O)[C@@H]2O)c(=O)[nH]1	-7%	-8%	3	x
N#C/C(=C/c1ccc(N2CCCCCC2)o1)c1cccc(F)c1	u	7.9µM*	17	u
O=C1c2ccccc2C(=O)N1CCCc1nc(-c2ccccn2)no1	1%	-2%	10	-107*
COC(=O)C1CCN(c2nc3ccccc3nc2C(C#N)C(=O)OCC(C)C)CC1 (configuration not stated)	-2%	0%	3	-83*
Cc1cc([N+](=O)[O-])ccc1NC(=O)/C=C/c1cccs1	-6%	x	-5	-112*
COc1ccc(CC2CCOC2=O)cc1 (configuration not stated)	-4%	5%	3	-127*
COc1ccc(-c2cc([C@H](O)[C@@H]3CCCCN3)c3ccccc3n2)cc1	-5%[11.4 µM]	24%[11.4 µM]	x	x
COc1ccc(NC(=O)C(=O)NCCN2CCN(C(=O)c3cccs3)CC2)cc1	3%	x	-4	14
Cc1ccc(S(=O)(=O)N2CCCCC2)cc1NC(=O)COC(=O)c1ccc2c(c1)OCO2	0%	x	x	u
Nc1nc(CN2CCN(Cc3ccc4c(c3)OCO4)CC2)nc(Nc2ccccc2)n1	1%	38%	-5	-129*
CCCn1c(=O)c(C(=O)NNS(=O)(=O)c2ccc(Cl)cc2)c(O)c2ccccc21	-16%	x	x	12
CC(=O)c1cccc(NC(=O)Cc2coc3cc4c(cc23)CCC4)c1	-2%	x	x	38
O=c1c(-c2cccc(Cl)c2)nc2cncnc2n1C1CC1	x	-8%	x	x
CCN1C(=O)N[C@H](c2ccccc2)C(C(C)=O)=C1C	1%[11.4 µM]	x	x	x
CCN(CC)[C@@H](C)CN1c2ccccc2Sc2ccccc21	u	13µM*	14[20.6 µM]	x
SMILES	ALOX12 inhib	15-hLO-2 inh	IMPase cell inh	PNC inhibitor
COc1ccc(C(=O)N2N=C(c3cccc(OC)c3)CC2(O)C(F)(F)F)cc1 (configuration not stated)	-3%	x	x	31
O=C(O)CCCCn1c(SCC(=O)Nc2ccccc2C(F)(F)F)nc2ccsc2c1=O	-4%	x	x	-113*
O=C(CCc1ccccc1)Nc1cc2c(cc1Cl)OCCO2	-1%	x	x	-109*
COCCn1c(SCC(=O)Nc2nnc(C)s2)nnc1-c1c[nH]c2ccccc12	0%	-2%	-5	17
CCOCCCNC(=O)C(c1ccc(C)cc1)N(Cc1ccc2c(c1)OCO2)C(=O)CNC(C)=O (configuration not stated)	-1%	x	8	-100*
COc1ccc(-c2cn(-c3ccc(OC)cc3)c3[n+]2-c2ccccc2CC3)cc1	0%	x	9	-96*
CCn1c(C(=O)N2CCc3ccccc3C2)cc2oc3ccccc3c21	-8%	8%	-6	2
CN(C)S(=O)(=O)c1ccc(C(=O)OCn2nnc3ccccc3c2=O)cc1	2%	0%	5	-5
CCOC(=O)c1cnn(CCOC(=O)c2ccccc2)c1NC(=O)c1ccccc1	1%	x	x	-23
CCOC(=O)N1CCN(c2c(F)cc3[nH]c(=S)[nH]c3c2Br)CC1	u	13µM*	2	28
CCNc1nc(OC)nc(Oc2ccc(=O)n(-c3ccccc3)n2)n1	0%	4%	12	-94*
CC(=O)Nc1ccc(OCC(O)CN2CCN(c3cccc(Cl)c3)CC2)cc1 (configuration not stated)	1%	15%	5	-6
Cc1cc(C)cc(NC(=S)/N=C(\N)Nc2nc(C)c3ccccc3n2)c1	-1%	x	-2	u
N#CC1=C2SCN(Cc3ccccc3)CN2C(=O)CC1c1ccccc1F (configuration not stated)	-14%	-28%	-4	-9
COc1ccc(CCC(C)Nc2ccccc2F)cc1 (configuration not stated)	2%	x	x	-4
Cn1c(C(=O)N2CCc3ccccc3C2)cc2oc3ccccc3c21	-9%	x	12	-119*
Cc1ccccc1NC(=O)c1c(NC(=O)C(C)Oc2cccc(Cl)c2)sc2c1CCCC2 (configuration not stated)	x	x	-1	x
COc1ccc2nc(NC(=O)CSc3nc(C)cc(C)n3)sc2c1	2%	-5%	-1	32
CCc1nnc(NC(=O)CSc2nnc(-c3ccoc3C)n2-c2cccc(C)c2)s1	-16%	5%	-8	-96*
COc1ccccc1-c1noc(-c2ccco2)n1	-1%	5%[2.29 µM]	-3	-118*
Cc1ccccc1-n1c(SCc2c(C)noc2C)nnc1-c1ccncc1	3%	2%	10	-83*
Cc1ccc(S(=O)(=O)NNC(=O)CCC(=O)Nc2ccccc2)cc1	8%	x	3	3
O=C(NN=C1CCCC1)c1cccs1	0%	x	x	11
CCOc1ccc(NC(=O)CC2Nc3cccc4cccc(c34)NC2=O)cc1 (configuration not stated)	x	x	-6	x
O=c1c(O)c(-c2ccc(O)c(O)c2)oc2ccccc12	u	13µM*	2	x
CC(C)[C@H](NC(=O)Nc1ccc(Oc2ccccc2)cc1)C(=O)O	-4%	13%	5	u
Oc1c([C@H](Nc2ccccn2)c2ccccc2)ccc2cccnc12	-8%[11.4 µM]	27%[11.4 µM]	x	x
C/C(N)=C(/C#N)C(=O)CSc1nnnn1-c1ccc(C)cc1C	-16%	-11%	3	-133*
Cc1ccc2[nH]c(=S)cc(C)c2c1	-15%	13µM*	4	7
Cc1ccc(C)n1NC(=O)c1ccccc1	-2%	u	6	-14
